# Experimental data: PubChem BioAssay (Tox21)
# Records with an inconclusive call do not appear. Where a call stands in place of a potency, no number is given. Values without a mark were called inactive. The source made the active and inactive calls. Unless noted, calls come from the whole dose curve; as a rule, active = well fitted curve in the direction sought with a large enough effect in the repeat runs; inconclusive = weak or mixed curves; inactive = no such curve, though single readings can be large; an effect the other way counts as inactive or inconclusive.
# What was measured:
# [1] = qHTS assay to identify aromatase inhibitors - cell viability counter screen (AID 743084);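 note: cells stimulated with testosterone during compound exposure; nearly all actives have a fitted effect of over 55% in size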; note: potency is the fitted concentration of half-maximal effect
# [2] = target: Aryl hydrocarbon receptor (Homo sapiens) (UniProt P35869); experiment: qHTS assay to identify small molecule that activate the aryl hydrocarbon receptor (AhR) signaling pathway (AID 743085); note: nearly all actives have a fitted effect of over 15% in size; note: potency is the fitted concentration of half-maximal effect;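 for activation: HG2L7.5c1 human HepG2 liver cells with stably integrated DRE-driven firefly reporter; series mostly up to about 70 µM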
# Aryl hydrocarbon receptor (Homo sapiens), sequence (P35869 whole entry, looked up): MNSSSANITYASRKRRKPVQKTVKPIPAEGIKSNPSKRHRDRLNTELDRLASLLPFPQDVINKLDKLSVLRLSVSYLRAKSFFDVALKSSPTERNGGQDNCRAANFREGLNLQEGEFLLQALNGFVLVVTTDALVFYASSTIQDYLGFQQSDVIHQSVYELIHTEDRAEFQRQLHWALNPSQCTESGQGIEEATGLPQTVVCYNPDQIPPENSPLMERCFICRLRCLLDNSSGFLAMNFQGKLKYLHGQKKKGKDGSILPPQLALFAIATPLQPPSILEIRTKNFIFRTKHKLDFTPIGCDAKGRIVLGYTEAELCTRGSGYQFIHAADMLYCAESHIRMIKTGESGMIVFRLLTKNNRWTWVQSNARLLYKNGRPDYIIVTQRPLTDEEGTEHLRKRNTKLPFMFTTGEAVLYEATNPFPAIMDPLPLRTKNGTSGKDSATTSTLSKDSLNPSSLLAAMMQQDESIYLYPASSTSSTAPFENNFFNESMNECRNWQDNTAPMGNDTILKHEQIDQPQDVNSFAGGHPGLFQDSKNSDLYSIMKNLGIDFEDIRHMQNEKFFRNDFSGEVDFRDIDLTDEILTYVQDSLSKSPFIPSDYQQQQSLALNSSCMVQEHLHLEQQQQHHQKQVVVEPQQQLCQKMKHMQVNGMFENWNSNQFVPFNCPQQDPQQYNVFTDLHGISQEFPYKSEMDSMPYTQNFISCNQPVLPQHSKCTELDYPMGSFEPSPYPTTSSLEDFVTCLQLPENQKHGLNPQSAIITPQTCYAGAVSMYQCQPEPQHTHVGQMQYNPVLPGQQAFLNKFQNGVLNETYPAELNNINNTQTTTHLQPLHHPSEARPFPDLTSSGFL
# Outline: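 Luminescence read-out: ONE-Glo reagent, 30 min at room temperature, in HG2L7.5c1 HepG2 reporter cells treated 24 h at 37C. Viability was measured beforehand by CellTiter-Fluor fluorescence after 30 min at 37C.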
# [3] = target: Peroxisome proliferator-activated receptor gamma (Homo sapiens) (UniProt P37231); experiment: qHTS assay to identify small molecule agonists of the peroxisome proliferator-activated receptor gamma (PPARg) signaling pathway (AID 743094; active = well fitted activation curve with a large enough effect in the signal ratio in the repeat runs, not every such curve was filed as active; the % refers to the signal ratio)
# Peroxisome proliferator-activated receptor gamma (Homo sapiens), sequence (P37231 whole entry, looked up): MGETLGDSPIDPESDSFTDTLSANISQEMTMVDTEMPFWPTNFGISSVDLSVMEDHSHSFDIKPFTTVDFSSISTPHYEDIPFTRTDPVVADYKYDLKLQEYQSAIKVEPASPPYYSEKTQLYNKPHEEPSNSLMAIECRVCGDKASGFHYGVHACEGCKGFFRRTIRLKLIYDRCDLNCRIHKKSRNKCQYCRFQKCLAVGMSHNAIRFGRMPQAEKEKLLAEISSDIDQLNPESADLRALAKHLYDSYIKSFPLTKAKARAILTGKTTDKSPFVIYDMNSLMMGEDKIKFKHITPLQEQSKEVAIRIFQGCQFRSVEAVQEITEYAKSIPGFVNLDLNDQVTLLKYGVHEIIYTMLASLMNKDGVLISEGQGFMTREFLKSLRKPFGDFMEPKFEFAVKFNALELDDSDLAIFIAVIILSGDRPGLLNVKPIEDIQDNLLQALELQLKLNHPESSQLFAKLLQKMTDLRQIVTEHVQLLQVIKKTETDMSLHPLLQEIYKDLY
# Outline: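 Stably transfected HEK293H cells (GeneBLAzer PPARg UAS-bla) were incubated with test substances for 17 h at 37C after a 5 h pre-incubation; beta-lactamase activity was then detected by FRET substrate fluorescence.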
# [4] = qHTS assay to identify small molecule phospholipidosis (PLD) inducers (AID 1259344; active = well fitted curve in the direction sought with a large enough effect; an effect the other way counts as inactive or inconclusive)
# Outline: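 HepG2 cells, 900/well, treated with compound plus LipidTOX Red for 24 h at 37 C; amiodarone positive and DMSO negative controls. Fixed with paraformaldehyde/Hoechst, then high-content imaging scored LipidTOX pit count and integrated intensity per well and per cell.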
# [5] = target: Nuclear receptor subfamily 1 group I member 2 (Homo sapiens) (UniProt O75469); experiment: CYP3A4 induction through human pregnane X receptor (PXR) by small molecules, qHTS assay (AID 1346984); note: nearly all actives have a fitted effect of over 40% in size; note: potency is the fitted concentration of half-maximal effect
# Outline: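 DPX-2 reporter cells; 24h cpd, 37C; Luciferin-IPA 3uM final x3h; One-Glo 30 min RT; lumi read.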
# [6] = target: Nuclear receptor subfamily 1 group I member 2 (Homo sapiens) (UniProt O75469); experiment: Human pregnane X receptor (PXR) activation by small molecules, qHTS assay (AID 1346985); note: nearly all actives have a fitted effect of over 40% in size; note: potency is the fitted concentration of half-maximal effect
# Outline: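 DPX-2 cells (HepG2 co-transfected with a PXR response element and a CYP3A4-promoter luciferase construct) were seeded at 2,000 per well, rested 5 hr at 37C, then exposed to DMSO-dissolved compounds for 24 hr. Activation was read as luciferase luminescence.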
# [7] = qHTS assay to identify small molecule that activate the aryl hydrocarbon receptor (AhR) signaling pathway - cell viability counter screen (AID 743086);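 note: HepG2 liver cells carrying the AhR DRE luciferase reporter; series mostly up to about 70 µM; nearly all actives have a fitted effect of over 45% in size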
# Outline: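 HepG2-AhR-luc (HG2L7.5c1) cells, 4000/well, treated 24 h at 37 C with compound; viability measured as CellTiter-Fluor fluorescence after 30 min in the same wells as the luciferase read.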
Compound,Potency [1],Potency [2],Potency [3],Potency [4],Potency [5],Potency [6],Potency [7]
O=P(O)(O)OC[C@H]1O[C@](O)(COP(=O)(O)O)[C@@H](O)[C@@H]1O,inactive,inactive,inactive,inactive,inactive,inactive,
CC(=O)O[C@H]1C(=O)[C@@]2(C)[C@H]([C@H](OC(=O)c3ccccc3)[C@]3(O)C[C@H](OC(=O)[C@H](O)[C@@H](NC(=O)c4ccccc4)c4ccccc4)C(C)=C1C3(C)C)[C@]1(OC(C)=O)CO[C@@H]1C[C@@H]2O,6.68 µM (active),inactive,inactive,inactive,6.31 µM (active),15.8 µM (active),
CC(C(=O)O)c1ccc(N2Cc3ccccc3C2=O)cc1 (stereo not drawn),inactive,0.0596 µM (active),inactive,inactive,inactive,inactive,inactive
O=C(NNCS(=O)(=O)O)c1ccncc1,inactive,,inactive,inactive,inactive,inactive,inactive
CC1(C)C(\C=C/C=C\C=C/C=C2/N(CCCCS(=O)(=O)O)c3ccc4ccccc4c3C2(C)C)=[N+](CCCCS(=O)(=O)[O-])c2ccc3ccccc3c21,,inactive,inactive,inactive,inactive,inactive,
CC(=O)[C@@]1(O)CC[C@H]2[C@@H]3C=C(Cl)C4=CC(=O)[C@@H]5C[C@@H]5[C@]4(C)[C@H]3CC[C@@]21C,inactive,inactive,inactive,inactive,inactive,inactive,inactive
COC(=O)CCC[N+](C)(C)C,inactive,inactive,inactive,inactive,inactive,inactive,inactive
FCOC(C(F)(F)F)C(F)(F)F,inactive,inactive,inactive,inactive,inactive,inactive,inactive
COc1ccc(/C=C/C(=O)OCCC(C)C)cc1,inactive,inactive,inactive,inactive,inactive,inactive,inactive
O=C(O)C1CCCN1 (stereo not drawn),inactive,inactive,,inactive,inactive,inactive,inactive
CN[C@@H]1[C@H](O[C@H]2[C@H](O[C@H]3[C@H](O)[C@@H](O)[C@H](N=C(N)N)[C@@H](O)[C@@H]3N=C(N)N)O[C@@H](C)[C@]2(O)CO)O[C@@H](CO)[C@H](O)[C@H]1O,inactive,inactive,inactive,inactive,inactive,inactive,inactive
Cc1nc(NS(=O)(=O)c2ccc(N)cc2)nc(C)c1Br,inactive,inactive,inactive,inactive,inactive,inactive,inactive
Nc1nc2c(c(=O)[nH]1)N(C=O)C(CNc1ccc(C(=O)N[C@@H](CCC(=O)O)C(=O)O)cc1)CN2 (stereo partly drawn),inactive,,inactive,inactive,inactive,inactive,inactive
COc1ccc(CCNC[C@H](O)c2ccc(O)cc2)cc1OC,inactive,,inactive,inactive,inactive,inactive,inactive
O=C(/C=C/c1cccc(F)c1)NC1CC1,inactive,inactive,inactive,inactive,inactive,10 µM (active),inactive
Cc1c(Cl)cccc1Nc1ncccc1C(=O)O,inactive,,inactive,inactive,inactive,inactive,inactive
OC[C@H]1OC([S-])[C@H](O)[C@@H](O)[C@@H]1O.[Au+] (stereo partly drawn),inactive,inactive,,inactive,inactive,inactive,inactive
CCCCC/C=C\CCC(=O)N[C@H]1[C@H](Oc2c3cc4cc2Oc2ccc(cc2Cl)[C@@H](O[C@@H]2O[C@H](CO)[C@@H](O)[C@H](O)[C@H]2NC(C)=O)[C@@H]2NC(=O)[C@H](NC(=O)[C@@H]4NC(=O)[C@H]4NC(=O)[C@@H](Cc5ccc(c(Cl)c5)O3)NC(=O)[C@H](N)c3ccc(O)c(c3)Oc3cc(O)cc4c3)c3ccc(O)c(c3)-c3c(O[C@H]4O[C@H](CO)[C@@H](O)[C@H](O)[C@@H]4O)cc(O)cc3[C@@H](C(=O)O)NC2=O)O[C@H](CO)[C@@H](O)[C@@H]1O,inactive,inactive,inactive,inactive,inactive,inactive,inactive
O=C(O)COc1ccc(CCNS(=O)(=O)c2ccccc2)s1,inactive,inactive,inactive,inactive,inactive,inactive,inactive
